Screens as filed in PubChem.
NS1 function inh: qHTS Assay for Inhibitors of Influenza NS1 Protein Function | Potency, µM (top dose mostly 46.1 µM), inactives show top-dose activity, positive = more growth | 270,000 tested, 0.4% active | AID 2326, 2010; calls by dose curve; also: actives are rising curves; nearly all actives have a fitted effect of over 50% in size
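Growth recovery, yeast-based: influenza A NS1 expressed in S. cerevisiae causes slow growth, and suppressors are detected by OD600. The parent strain without NS1 is used as positive control.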
TbPYK inhibitor: qHTS of Trypanosoma Brucei Inhibitors; TbPYK enzyme, Kinase-Glo Plus ATP luminescence, 45 min; 410,000 tested, 0.12% active; Potency, µM (highest dose often 76.8 µM), inactives show top-dose activity, negative = inhibition, hits mostly inhibitors; also: % is scaled to controls: 0 for no effect and ±100 for the full control effect; nearly all actives have a fitted effect of over 50% in size
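Glycolytic pyruvate kinase of T. brucei was incubated with substrate, test compound and 130 uM ADP for 45 minutes at room temperature. Luminescent Kinase-Glo Plus signal was measured after 10 minutes.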
Sm TGR block: qHTS Assay for the Inhibitors of Schistosoma Mansoni Peroxiredoxins; Schistosoma mansoni thioredoxin glutathione reductase (TGR), Q962Y6; purified TGR, DTNB reduction, TNB absorbance 405 nm; Potency, µM (series often up to 114 µM), for the others: top-dose activity change, negative = inhibition, usual class: inhibitors; 360,000 tested, 3% active; also: % is scaled to controls: 0 for no effect and ±100 for the full control effect; nearly all actives have a fitted effect of over 60% in size
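Kinetic colorimetric format: TGR-catalysed, NADPH-driven DTNB reduction monitored via TNB absorbance. Enzyme dispensed at 20 nM; compound exposure 15 min at room temperature before reaction start.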
LmPK inh: qHTS Assay for Inhibitors of Leishmania Mexicana Pyruvate Kinase (LmPK); purified LmPK, Kinase-Glo ATP luminescence, 1 h; 290,000 tested, 0.37% active; Q27686; Potency, µM (highest dose often 57.5 µM), inactives show at the top dose activity change, negative = inhibition, most hits filed as inhibitors; AID 1721, 2009; also: % is scaled to controls: 0 for no effect and ±100 for the full control effect
Target sequence (Q27686 whole entry, looked up): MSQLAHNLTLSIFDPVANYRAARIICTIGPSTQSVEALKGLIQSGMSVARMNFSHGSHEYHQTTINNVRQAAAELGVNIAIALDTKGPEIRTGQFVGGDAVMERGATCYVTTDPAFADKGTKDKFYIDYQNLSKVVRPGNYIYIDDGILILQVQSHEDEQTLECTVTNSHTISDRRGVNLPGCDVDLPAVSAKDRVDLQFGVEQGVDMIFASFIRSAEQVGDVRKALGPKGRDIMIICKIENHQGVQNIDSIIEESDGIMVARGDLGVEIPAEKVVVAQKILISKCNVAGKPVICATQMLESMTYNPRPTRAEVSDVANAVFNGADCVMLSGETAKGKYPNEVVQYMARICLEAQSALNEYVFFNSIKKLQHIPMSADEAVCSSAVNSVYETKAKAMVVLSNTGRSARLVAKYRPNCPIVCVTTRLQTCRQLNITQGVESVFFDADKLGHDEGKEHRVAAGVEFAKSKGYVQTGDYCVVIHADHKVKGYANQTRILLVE
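0.1 nM LmPK, 0.5 mM PEP, 0.1 mM ADP; 50 mM imidazole pH 7.2, 7 mM MgCl2, 50 mM KCl; 1 h RT. Kinase-Glo luminescence readout, normalized to no-enzyme (full inhibition) and uninhibited wells.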
SARS PLP yeast: qHTS of Yeast-based Assay for SARS-CoV PLP. 330,000 tested, 0.19% active. S. cerevisiae expressing SARS-CoV PLpro, growth rescue. Potency, µM (series often up to 32.9 µM), inactives show top-dose activity, positive = growth rescue, most hits filed as activators; calls by dose curve; also: 0% is about no effect; nearly all actives have a fitted effect of over 55% in size
RE007 growth inh: qHTS Assay for Inhibitors of the HIV-1 protein Vpr; AID 651644, 2012; Potency, µM (series often up to 92.2 µM), without a hit: top-dose activity change, negative = less growth, actives largely listed as inhibitors; S. pombe RE007 Vpr strain, BacTiter-Glo ATP luminescence, 24 h; 360,000 tested, 0.21% active; active = well fitted falling curve with a large enough effect; inconclusive = small, poorly fitted or top-dose-only effect; inactive = no such curve, though single readings can be large or run the other way; also: % is scaled to controls: 0 for no effect and ±100 for the full control effect; nearly all actives have a fitted effect of over 50% in size
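Fission yeast RE007 carrying one integrated HIV-1 vpr copy, seeded at OD 0.01 in PMG+AL medium with 23 nL pinned compound. Grown 24 h at 30 degrees; viability read by BacTiter-Glo luminescence after 5 min.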
An asterisk follows results filed as active; [ ] = dose if it differs, or a comment. Only some compounds are listed: those with a hit (about 3.3% of all), similar ones and a draw of the others. Unless noted, calls follow the shape of the dose curve; as a rule, active = well fitted curve in the direction sought with a large enough effect; inconclusive = small, poorly fitted or top-dose-only effect, or another doubt; inactive = no such curve, though single readings can be large; an effect the other way counts as inactive or inconclusive. Potency is read from the fitted curve at half-maximal effect.

CCOC(=O)c1ccc(N2C(=O)CC(N3CCC(C#N)(c4ccccc4)CC3)C2=O)cc1 (configuration not stated) was read as NS1 function inh -53%, TbPYK inhibitor -6%, Sm TGR block 45µM*, LmPK inh 6%, SARS PLP yeast -19% and RE007 growth inh 22µM*.
O=C(CCN1CCOCC1)Nc1ccc(Br)cc1C(=O)c1ccccc1 was read as NS1 function inh -1%, TbPYK inhibitor 4%, Sm TGR block 25µM*, LmPK inh -2%, SARS PLP yeast -1% and RE007 growth inh -2%.
Screening CNC(=O)COC(=O)c1ccc(-c2nc3ccccc3s2)s1 returned NS1 function inh -3%, TbPYK inhibitor -27%, Sm TGR block -16%, LmPK inh 14µM*, SARS PLP yeast 12% and RE007 growth inh -14%.
`CC1(C)CC(=O)C(C=NCCN2CCN(C(=O)NC34CC5CC(CC(C5)C3)C4)CC2)=C(O)C1` gave NS1 function inh -23%, TbPYK inhibitor 1%, Sm TGR block 35µM*, LmPK inh -2%, SARS PLP yeast -1% and RE007 growth inh 11%.
C/C=C/C=C\C(=O)Nc1cccc(C2=NOC3(C2)C[C@@H](C(N)=O)N(C(=O)c2cc([N+](=O)[O-])cc([N+](=O)[O-])c2)C3)c1 (some centres not stated) was read as NS1 function inh -6%, TbPYK inhibitor -3%, Sm TGR block 3.5µM*, LmPK inh 5%, SARS PLP yeast 5% and RE007 growth inh -6%.
`COc1ccc(-c2nc3c(Br)c(N)c(Br)cc3o2)cc1` gave NS1 function inh 4%, TbPYK inhibitor -2%, Sm TGR block 2%, LmPK inh 22µM*, SARS PLP yeast 4% and RE007 growth inh -9%.
NC(=O)c1ccc(Oc2cccc3cccnc23)c([N+](=O)[O-])c1 was read as NS1 function inh 6%, TbPYK inhibitor -3%, LmPK inh 0%, SARS PLP yeast -1% and RE007 growth inh 6%.
Screening Oc1c(C(O)(c2ccccc2)c2ccc3ccccc3c2O)ccc2ccccc12 returned NS1 function inh -8%.
`COC(=O)C1=C(O)/C(=C\c2ccc(CNS(=O)(=O)c3ccc(Cl)cc3)o2)N=C1C` gave NS1 function inh inconclusive, TbPYK inhibitor -22%, Sm TGR block 28µM*, LmPK inh 2%, SARS PLP yeast 0% and RE007 growth inh -4%.
O=C(CCC(=O)N1CC2CCCN2c2ccccc21)NCc1ccc(F)cc1 (configuration not stated) was read as TbPYK inhibitor -2% and Sm TGR block 4%.
COc1ccccc1[As](=O)(O)CC(O)COc1ccc(Cl)cc1Cl (configuration not stated) was read as NS1 function inh 2%, Sm TGR block 40µM*, LmPK inh -2% and SARS PLP yeast 9%.
Screening CN(C)c1ccc(CNC(=O)C2CCCN(S(=O)(=O)c3ccc4c(c3)CCCC(=O)N4)C2)cc1 (configuration not stated) returned TbPYK inhibitor 3% and Sm TGR block -9%.
Screening Cc1ccccc1OCC(=O)N/N=C/c1sc(=O)n(Cc2cccc(C(=O)O)c2)c1Cl returned NS1 function inh inconclusive, TbPYK inhibitor 5%, Sm TGR block inconclusive, LmPK inh 6%, SARS PLP yeast 1% and RE007 growth inh -16%.
Fc1ccccc1CSc1ccc(-c2ccco2)nn1 was read as TbPYK inhibitor -7%, Sm TGR block 32µM*, LmPK inh 0%, SARS PLP yeast -3% and RE007 growth inh 3%.
Screening CCC(CO)NC(=O)C1C=C2c3cccc4[nH]cc(c34)CC2N(C)C1 (configuration not stated) returned NS1 function inh 0%, TbPYK inhibitor 8%, Sm TGR block -20%, LmPK inh -1%, SARS PLP yeast 1% and RE007 growth inh 1%.
Screening C/C=C\C(=O)Nc1cccc(C2=NOC3(C2)C[C@H](C(N)=O)N(C(=O)/C=C/CC)C3)c1 (some centres not stated) returned NS1 function inh 2%, TbPYK inhibitor -3%, Sm TGR block -16%, LmPK inh 7%, SARS PLP yeast 1% and RE007 growth inh -12%.
`O=C(NC(=S)Nc1ccc(Cl)cc1)c1ccccc1` gave NS1 function inh 9%, TbPYK inhibitor 0%, Sm TGR block inconclusive, LmPK inh 4%, SARS PLP yeast 0% and RE007 growth inh 5%.
